In all, about 150,000 compounds went through this assay and about 180 (0.12%) were called active. Another 6% or so got no clear call; they are omitted. For the sample, actives were picked, then their nearest neighbours and some compounds at random. Unmarked numbers belong to inactive results. Calls come from the whole dose curve; as a rule, active = well fitted cell-killing curve with a large enough effect; inconclusive = small, poorly fitted or top-dose-only effect, or effect the other way; inactive = flat fitted curve, though single readings scatter.
Test: GF-AFC viability counterscreen for inhibitors of alpha-synuclein gene (SNCA) expression; note: nearly all actives have a fitted effect of over 30% in size
Settings: HEK-293-SNCA-luc viability, GF-AFC fluorescence, 24 h; series mostly up to 57.1 µM; activity change, negative = cytotoxicity: at the top concentration
From the text: Assay Submitter (PI): Daniel R. Scoles Ph.D.
Department of Neurology, University of Utah, Salt Lake City, Utah
Accumulation of alpha-synuclein is a main underlying pathological feature of Parkinson's disease (PD) and alpha-synucleinopathies, for which lowering expression of the alpha-synuclein gene (SNCA) is a potential therapeutic avenue. Using a cell-based luciferase reporter of SNCA expression we performed a quantitative high throughput screen (qHTS) of 155,885 compounds in dose response. The screening assay was generated using genome editing to insert the luciferase gene downstream and in frame of the SNCA gene in HEK-293 cells (1). A viability counterscreen using GF-AFC was used to eliminate cytotoxic and false positive compounds. After in silico analysis (clustering, removal of frequent hitter nuisance chemotypes), inhibitor compounds from the primary screen were selected for follow up and re-tested at 11-doses in the SNCA-luc cells (luciferase and GF-AFC confirmation), and in CMV-luc expressing cell line to flag general transcriptional repressors.
Described herein are the results of the GF-AFC viability counterscreen for SNCA inhibitors; inactivity (no decrease in fluorescence signal, not cytotoxic) is the desired output for this assay.
1. Dansithong, W., Paul, S., Scoles, D. R., Pulst, S. M., and Huynh, D. P. (2015) Generation of SNCA Cell Models Using Zinc Finger Nuclease (ZFN) Technology for Efficient High-Throughput Drug Screening. PLoS ONE 10, e0136930.
SEQUENCE No. (e.g., 1, 2, 3, etc.); […] (e.g., Cells, Incubation, Reagent, etc.); VALUE; DESCRIPTION
1; Cells; 4 uL; Dispense 1500 HEK-293-SNCA-luc cells/well into Greiner 1536-well white / solid bottom tissue culture treated plate. The plate was covered with metal lids with gas-exchange holes.
2; Incubate; 24 hours; Incubate at 37C, 5% CO2, 95% RH.
3; Compounds; 23 nL; Compounds and controls were transferred via a Kalypsys Pin Tool (Wako USA) equipped with a 1536-slotted pin array. The plate was covered with metal lids with gas-exchange holes.
4; Incubate; 24 hours; Incubate at 37C, 5% CO2, 95% RH.
5; Dispense; 1 uL; Dispense Gly-Phe-7-amino-4-trifluoromethylcoumarin (GF-AFC, prepared at 125 uM in PBS) was added. The plate was covered with metal lids with gas-exchange holes.
6; Incubate; 30 min; Incubate at 37C, 5% CO2.
7; Detector; Fluorescence; Measure fluorescence with ViewLux microplate reader (PerkinElmer) equipped with 405/10 excitation and 540/25 emission filters.
8; Dispense; 3 uL; Dispense ONE-Glo ([…]) lucifase detection reagent was added to each well. Plates were covered with metal lids with gas-exchange holes.
9; Incubate; 15 min; Incubate at room temperature.
10; Detector; Luminescence; Measure luminescence with ViewLux microplate reader (PerkinElmer) equipped with clear filters.
NOTES (numbers refer to sequence above)
1; HEK-293-SNCA-luc were cultured and suspended in phenol-red free DMEM (4.5 g/L glucose, 25 mM HEPES, cat #21063 (Thermo)).
3; Compounds were added to the assay plate in an 11-point intra plate dose response, 1:3 titration in DMSO with a final concentration range of […]. Vehicle-only plates, with DMSO being pin-transferred to every well, were inserted at the beginning of screening runs to confirm expected assay performance. Activity was normalized to wells containing medium only (-100% activity, full inhibition) and SNCA-luc cells treated with DMSO vehicle control (0% activity), contained on the same plate as test samples.
10; Signals were analyzed, and dose-response curves were fit using the Hill equation. Compounds in curve classes -1.1, -1.2, -2.1, -2.2 in the SNCA-luc assay were considered active. Compounds were eliminated from further consideration if also active (curve class -1.1, -1.2, -1.3, -1.4, -2.1, -2.2, -2.3, -2.4) in the GF-AFC cytotoxicity assay.
Potency is the fitted concentration of half-maximal effect.

SMILES	activity change, negative = cytotoxicity	Potency
COc1ccccc1CN1C(=O)COC[C@@H]1[C@H](O)c1ccc(NC(=O)c2ccc(C#N)cc2)cc1	-0.083%	
COc1ccc(S(=O)(=O)N2CCC(n3cnnc3-c3ccccc3)CC2)cc1Cl	11.8%	
O=C1C2CN(Cc3ccc4[nH]ccc4c3)CCC2OCCN1Cc1ccccc1F (stereo not drawn)	-5.56% [at 87.6 µM]	
O=C(Cc1ccc(F)cc1)N1CN=C(C2CCN(Cc3ccc(F)cc3)CC2)N1	-6.57%	
O=C(NCc1ccccc1)[C@@H]1Cc2nc[nH]c2CN1Cc1cccc(OC(F)(F)F)c1	-8.21% [at 87.6 µM]	
CC(CCc1ccccc1)NC(=O)CN1C(=O)NC(c2ccccc2Cl)C2=C1COC2=O (stereo not drawn)	-0.822%	
O=C(Nc1ccc(C(F)(F)F)cc1)C1=NO[C@@H]2CN(CCc3ccccc3)C[C@H]12	4.72% [at 87.6 µM]	
CC(C)Oc1ccc(CN2CCCC(COc3ccccc3C(=O)N3CCCC3)C2)cc1 (stereo not drawn)	-12.6%	
O=C(NC1CCN(c2nc3ncccc3o2)CC1)c1ccc(Cl)nc1	-25.4%	
O=C1CCC2(C(=O)NCc3cccc(F)c3)CCC=C2N1C1CCCC1 (stereo not drawn)	-14.6%	
O=C(CCCc1c[nH]c2ccccc12)N1CCC2(CC1)CC(CCOCC1CC1)CCO2 (stereo not drawn)	-6.02%	
CN1CCC2(CC1)Cc1ccccc1CN(C(=O)c1cccc(Cl)c1)C2	10.6%	
Cn1ccnc1CNCC1(COc2ccc(C(F)(F)F)cn2)C[C@@H](O)[C@@H](O)C1 (stereo partly drawn)	-2.65%	
COCCC(=O)N1CCCCCCNC(=O)[C@@H]2CCCC[C@@H]21	-2.24%	
O=C(C1CCN(c2nc(-c3ccccc3)nc3c2CCC3)CC1)N1CCC[C@H]1CO	-13.8%	
Cc1cc(NC(=O)c2ccc3c(c2)N(C)C2CCCCCN2C3=O)ccc1F (stereo not drawn)	-3.22% [at 12.5 µM]	
COc1ccc(NC(=O)N[C@H]2[C@H](O)[C@@H](N3CCN(c4ccccc4)CC3)[C@@H]3OC[C@H]2O3)cc1	-6.88%	
O=C(NCC1CC1)c1coc(COc2ccc3c(c2)C(c2cccc(F)c2)N(C(=O)C2CC2)CC3)n1 (stereo not drawn)	-14.2%	
COc1ccc(CC(=O)N2CC[C@@H](CC(=O)O)[C@@H](CCN3CCNCC3)C2)cc1	6.71% [at 87.6 µM]	
OC1CN(Cc2ccccc2)CCN(C2CCN(c3ccccc3F)CC2)C1 (stereo not drawn)	4.08%	
COC(=O)[C@@H]1Cc2ncn(Cc3ccccc3)c2CN1C(=O)CC(C)(C)C	-4.83% [at 87.6 µM]	
CN(C(=O)CN1C(=O)NC2(CCOCC2)C1=O)c1ccccc1	0.394%	
Cn1nccc1C(=O)NCCC1CCN(C(=O)Nc2ccccc2)CC1	-3.2%	
O=C(c1ccc2c(c1)OCO2)N1CCC2(CC1)NC(=O)N(c1ccccc1)N2	-4.33%	

SMILES	activity change, negative = cytotoxicity	Potency
O=C(NC1CCN(c2cc(-c3cccs3)[nH]n2)C1)c1ccc(Br)cc1 (stereo not drawn)	-25.9%	
O=C(Cc1cccc(F)c1)N1CCC2(CCC2N2CCOCC2)CC1 (stereo not drawn)	18.3%	
Cc1ccc(NC(=O)c2nc(S(=O)(=O)Cc3cccc(C)c3)ncc2Cl)cc1		28.2 µM (active)
CCN(CC)CCCCNc1ncc2cc(-c3c(Cl)cccc3Cl)c(NC(=O)NC(C)(C)C)nc2n1		15 µM (active)
COc1ccc(NC(=O)c2nc3sccn3c2-c2cccnc2)cc1	-12.6% [at 87.6 µM]	
c1cnc2nc(C3CCN(C4CCCCC4)C3)[nH]c2c1 (stereo not drawn)	-13.3% [at 87.6 µM]	
COc1ccc(CNC(=O)C2CCN(c3cc(C(F)(F)F)nc(C)n3)CC2)cc1	-1.08%	
O=C(NCc1ccco1)[C@@H]1Cc2nc[nH]c2CN1CCCc1ccccc1	0.221% [at 87.6 µM]	
Cc1ccc(CN2CCCCCNC(=O)[C@H]3C[C@H](C(=O)N4CCc5ccccc5C4)C[C@H]32)o1	3.43%	
Cc1nc(N2CCCCC2)ncc1C(=O)N1CCC2(CCCNC2=O)C1 (stereo not drawn)	23.5%	
O=C(CCC[C@H]1NC[C@@H]2C[C@H]1CN(Cc1ccccc1)C2)N1CCN(C2CCCCC2)CC1	-23.5%	
O=C1[C@@H]2C[C@@H](CN2Cc2ccc3ccccc3n2)Oc2ccccc2N1Cc1ccccc1	-2.59%	
O=C(NCc1cccc(Cl)c1)C1CCc2nnc(-c3cccc(C(F)(F)F)c3)n21 (stereo not drawn)	-23.1%	
COc1ccc(N2CCN(c3nc(C(=O)NC4CCCCCC4)cs3)CC2)cc1	-19.7%	
CN(C)Cc1cccc(-c2cc(-c3ccncc3)c3cncn3c2)c1	0.379% [at 87.6 µM]	
COc1ccc(-n2nc(C)c([C@@H]3C=C[C@@H](NC(=O)Nc4ccccc4)C3)c2C)cc1	-21% [at 87.6 µM]	
COc1ccc(C)cc1NC(=O)Nc1cccc(-c2ccc(N3CCCCC3)nn2)c1	-0.192%	
O=C(NCc1ccc(F)cc1)N1CCC2(CC1)CC(OCC1CC1)CCO2 (stereo not drawn)	4.57% [at 12.5 µM]	
COc1ccccc1Nc1ccnc(N2CCC(C(=O)NCc3cccc(Cl)c3)CC2)n1	-6.27%	
C[C@@H](c1ccccc1)N(C)C(=O)c1cc(COc2cccc(F)c2)[nH]n1	-5.67%	
COCCN1CCOC2(CCN(Cc3ccc(C(C)C)cc3)CC2)C1=O	-4.8% [at 87.6 µM]	
CCNC(=O)N1CCCC1c1noc(CCC(=O)NC2CCCC2)n1 (stereo not drawn)	0.282%	
O=C(Cc1ccc(F)cc1)N1CCC(n2cc(-c3nc(-c4ccccc4)no3)nn2)CC1	-4.44%	
NCc1ccccc1-c1cccc(C(F)(F)F)c1	-9.76% [at 87.6 µM]	

— PubChem BioAssay AID1671193 (National Center for Advancing Translational Sciences (NCATS), 2021)
